Here are results for 17 compounds from PubChem BioAssay (EPA / NIEHS).

Test [1] concerns rabbit Platelet Activating Factor Receptor (PAF), gene 100354046. The experiment in a line: NVS_GPCR_rabPAF: NovaScreen (NVS) G Protein-Coupled Receptor Assay for rabbit Platelet Activating Factor Receptor (PAF) (AID 2283287). The method in brief: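 Rabbit platelet membrane preparation; radioligand displacement read by filter-based scintillation counting 1 h after dosing, loss of signal versus DMSO. Primary screen in duplicate at 25 uM, actives followed up in concentration series.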

Test [2] deals with D(1A) dopamine receptor (Homo sapiens) (UniProt P21728). The experiment in a line: NVS_GPCR_hDRD1: NovaScreen (NVS) G Protein-Coupled Receptor Assay for human Dopamine Receptor D1 (DRD1) (AID 2283269). The method in brief: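 Cell-free radioligand binding to human DRD1 from HEK293 membranes, read 1 h after dosing by filter-based scintillation counting. Loss of signal versus DMSO baseline marks displacement. Primary screen at 25 uM single concentration in duplicate; actives followed up in concentration series.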
Sequence of D(1A) dopamine receptor (Homo sapiens) (P21728 whole entry, looked up): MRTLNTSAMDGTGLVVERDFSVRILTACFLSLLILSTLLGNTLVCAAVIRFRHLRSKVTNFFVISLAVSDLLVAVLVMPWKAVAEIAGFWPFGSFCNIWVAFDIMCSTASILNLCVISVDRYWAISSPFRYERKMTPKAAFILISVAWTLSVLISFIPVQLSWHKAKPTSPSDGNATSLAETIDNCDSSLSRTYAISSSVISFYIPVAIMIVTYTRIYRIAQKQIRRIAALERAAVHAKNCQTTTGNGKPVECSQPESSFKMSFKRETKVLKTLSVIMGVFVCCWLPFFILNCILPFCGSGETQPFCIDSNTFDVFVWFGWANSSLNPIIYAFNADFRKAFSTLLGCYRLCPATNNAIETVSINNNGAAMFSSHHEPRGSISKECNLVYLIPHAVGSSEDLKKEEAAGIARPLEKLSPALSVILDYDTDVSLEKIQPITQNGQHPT

In test [3] the target is human Neuropeptide Receptor Y1 (NPY1), NPY1R (gene 4886) (UniProt P25929). The experiment in a line: NVS_GPCR_hNPY1: NovaScreen (NVS) G Protein-Coupled Receptor Assay for human Neuropeptide Receptor Y1 (NPY1) (AID 2283276). The method in brief:
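Cell-free radioligand binding using receptor extracted from SK-N-MC cells, 1 h incubation, filter-based scintillation counting. Primary screen single concentration 25 uM in duplicate; actives followed in concentration series. Loss of bound signal scored versus DMSO.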

For test [4], the target named is human Leukotriene B4 Receptor 1 (LTB4-BLT1), LTB4R (gene 1241) (UniProt Q15722). The experiment in a line: NVS_GPCR_hLTB4_BLT1: NovaScreen (NVS) G Protein-Coupled Receptor Assay for human Leukotriene B4 Receptor 1 (LTB4-BLT1) (AID 2283271). The method in brief:
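Radioligand displacement binding on receptor extracted from human neutrophils, cell-free, 1 h after dosing; filter-based scintillation counting. Primary screen in duplicate at 25 uM, actives retested in concentration-response up to 50 uM; loss of signal versus DMSO.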

Test [5] concerns the target human Thromboxane A2 Receptor (TXA2), TBXA2R (gene 6915) (UniProt P21731). The experiment in a line: NVS_GPCR_hTXA2: NovaScreen (NVS) G Protein-Coupled Receptor Assay for human Thromboxane A2 Receptor (TXA2) (AID 2283282).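 Also: actives reduce bound radioligand signal relative to DMSO baseline.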 In short, it runs like this: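 Human platelet-derived receptor preparation incubated with test chemical and radiolabelled ligand for 1 hour, cell-free. Bound label was separated by filtration and counted; displacement relative to DMSO controls gave activity, screened at 25 uM, then titrated.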

The target in test [6] is Muscarinic acetylcholine receptor M1 (Homo sapiens) (UniProt P11229). The experiment in a line: NVS_GPCR_hM1: NovaScreen (NVS) G Protein-Coupled Receptor Assay for human Muscarinic, M1 Receptor (AID 2283270). The method in brief: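 Cell-free radioligand displacement using membrane protein extracted from CHO cells, read by filter-based scintillation counting 1 h after dosing. Loss of bound signal fitted versus DMSO; primary screen single concentration 25 uM in duplicate, actives followed by concentration series.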
Sequence of Muscarinic acetylcholine receptor M1 (Homo sapiens) (P11229 whole entry, looked up): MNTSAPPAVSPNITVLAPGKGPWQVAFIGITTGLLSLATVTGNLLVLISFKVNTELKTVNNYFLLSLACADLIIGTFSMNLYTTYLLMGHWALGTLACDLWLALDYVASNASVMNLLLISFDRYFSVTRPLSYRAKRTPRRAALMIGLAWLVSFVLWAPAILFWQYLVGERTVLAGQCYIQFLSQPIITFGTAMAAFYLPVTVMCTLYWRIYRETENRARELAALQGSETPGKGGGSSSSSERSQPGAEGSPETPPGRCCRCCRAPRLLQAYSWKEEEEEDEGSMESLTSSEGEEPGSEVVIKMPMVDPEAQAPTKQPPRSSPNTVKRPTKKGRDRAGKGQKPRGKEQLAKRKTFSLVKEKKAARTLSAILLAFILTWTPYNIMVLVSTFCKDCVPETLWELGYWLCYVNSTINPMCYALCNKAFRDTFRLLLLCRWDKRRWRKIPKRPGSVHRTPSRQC

The target in test [7] is Muscarinic acetylcholine receptor M3 (Homo sapiens) (UniProt P20309). The experiment in a line: NVS_GPCR_hM3: NovaScreen (NVS) G Protein-Coupled Receptor Assay for human Muscarinic, M3 Receptor (AID 2283272). The method in brief: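 Radioligand displacement binding on human M3 receptor in CHO-derived membranes, 1 h incubation, filter-based scintillation counting. Primary screen in duplicate at 25 uM; actives followed up in concentration series; loss of signal versus DMSO.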
Sequence of Muscarinic acetylcholine receptor M3 (Homo sapiens) (P20309 whole entry, looked up): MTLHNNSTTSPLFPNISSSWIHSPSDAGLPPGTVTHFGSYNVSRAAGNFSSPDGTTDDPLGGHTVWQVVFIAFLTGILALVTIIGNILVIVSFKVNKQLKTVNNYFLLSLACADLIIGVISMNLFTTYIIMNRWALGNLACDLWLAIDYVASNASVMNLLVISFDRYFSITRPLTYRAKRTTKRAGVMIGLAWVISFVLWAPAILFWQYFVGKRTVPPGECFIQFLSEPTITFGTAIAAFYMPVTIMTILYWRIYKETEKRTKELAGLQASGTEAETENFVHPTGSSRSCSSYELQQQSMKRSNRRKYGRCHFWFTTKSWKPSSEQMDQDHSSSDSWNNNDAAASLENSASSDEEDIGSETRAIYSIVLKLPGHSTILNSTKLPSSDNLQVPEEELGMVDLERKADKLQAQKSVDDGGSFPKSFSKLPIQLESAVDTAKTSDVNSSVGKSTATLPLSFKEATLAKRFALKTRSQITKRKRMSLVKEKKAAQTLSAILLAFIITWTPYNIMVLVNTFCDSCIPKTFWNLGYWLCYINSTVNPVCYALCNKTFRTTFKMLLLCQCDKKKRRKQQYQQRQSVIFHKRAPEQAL

The target of test [8] is Muscarinic acetylcholine receptor M2 (Homo sapiens) (UniProt P08172). The experiment in a line: NVS_GPCR_hM2: NovaScreen (NVS) G Protein-Coupled Receptor Assay for human Muscarinic, M2 Receptor (AID 2283273). In short, it runs like this: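 CHO membrane prep, radioligand + test compound, 1 h; filtration, scintillation count. Screen 25 uM duplicate → conc. series for actives. Readout: decrease in binding vs DMSO control.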
Sequence of Muscarinic acetylcholine receptor M2 (Homo sapiens) (P08172 whole entry, looked up): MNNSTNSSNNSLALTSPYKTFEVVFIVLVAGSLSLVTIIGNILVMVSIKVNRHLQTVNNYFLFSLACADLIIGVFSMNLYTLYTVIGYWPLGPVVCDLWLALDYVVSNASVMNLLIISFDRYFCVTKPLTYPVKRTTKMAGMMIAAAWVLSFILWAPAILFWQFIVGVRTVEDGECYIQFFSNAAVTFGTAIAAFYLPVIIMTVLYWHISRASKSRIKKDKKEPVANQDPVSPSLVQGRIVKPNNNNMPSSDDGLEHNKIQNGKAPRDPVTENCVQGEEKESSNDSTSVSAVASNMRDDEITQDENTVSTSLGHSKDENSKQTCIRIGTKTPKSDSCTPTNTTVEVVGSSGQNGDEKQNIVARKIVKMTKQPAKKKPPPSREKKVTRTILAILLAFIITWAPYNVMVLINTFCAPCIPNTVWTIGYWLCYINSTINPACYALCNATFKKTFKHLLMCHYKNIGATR

For test [9], the target named is human Muscarinic, M4 Receptor, CHRM4 (gene 1132) (UniProt P08173). The experiment in a line: NVS_GPCR_hM4: NovaScreen (NVS) G Protein-Coupled Receptor Assay for human Muscarinic, M4 Receptor (AID 2283274). The method in brief:
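Cell-free radioligand displacement using CHO-derived human M4 receptor protein, 1 h after dosing; bound radioactivity by filtration and scintillation counting. Primary screen single 25 uM duplicate, actives followed in concentration series.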

For test [10], the target named is human Dopamine Receptor D2 (DRD2), DRD2 (gene 1813) (UniProt P14416). The experiment in a line: NVS_GPCR_hDRD2s: NovaScreen (NVS) G Protein-Coupled Receptor Assay for human Dopamine Receptor D2 (DRD2) (AID 2283266). The method in brief:
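Radioligand displacement used human DRD2 membranes extracted from CHO cells and was read by filter-based scintillation counting after 1.5 hours. Primary screening was in duplicate at 25 uM. Loss of signal versus DMSO was fitted, with concentration series in follow-up.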

In test [11] the target is human Neurokinin, NK2 Receptor, TACR2 (gene 6865) (UniProt P21452). The experiment in a line: NVS_GPCR_hNK2: NovaScreen (NVS) G Protein-Coupled Receptor Assay for human Neurokinin, NK2 Receptor (AID 2283278).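 Also: actives reduce bound radioligand signal relative to DMSO baseline.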 The method in brief: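 CHO-derived membrane protein, radioligand displacement, filter scintillation read at 4 h post-dose. Single-point 25 uM in duplicate, then concentration series for actives; DMSO as negative control.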
Sequence of human Neurokinin, NK2 Receptor, TACR2 (gene 6865) (P21452 whole entry, looked up): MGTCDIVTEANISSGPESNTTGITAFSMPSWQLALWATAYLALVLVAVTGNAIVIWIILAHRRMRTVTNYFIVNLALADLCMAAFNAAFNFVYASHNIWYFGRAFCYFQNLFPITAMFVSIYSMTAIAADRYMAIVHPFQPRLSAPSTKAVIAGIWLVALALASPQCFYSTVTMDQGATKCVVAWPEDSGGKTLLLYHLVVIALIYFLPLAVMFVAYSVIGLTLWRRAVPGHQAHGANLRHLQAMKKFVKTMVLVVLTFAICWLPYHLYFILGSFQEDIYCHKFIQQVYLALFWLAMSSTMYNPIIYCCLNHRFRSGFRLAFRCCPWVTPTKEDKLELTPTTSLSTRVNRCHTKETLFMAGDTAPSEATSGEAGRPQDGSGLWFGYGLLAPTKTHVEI

The target of test [12] is human Neurotensin Receptor (NTS), NTSR1 (gene 4923) (UniProt P30989). The experiment in a line: NVS_GPCR_hNTS: NovaScreen (NVS) G Protein-Coupled Receptor Assay for human Neurotensin Receptor (NTS) (AID 2283279). The method in brief:
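Radioligand displacement on human NTSR1 protein from CHO cells, cell-free, 1 h, filter-based scintillation counting. Primary screen at 25 uM in duplicate; hits rerun in concentration-response up to 50 uM.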

For test [13], the target named is human Opioid Receptor Delta 1 (Opiate D1), OPRD1 (gene 4985) (UniProt P41143). The experiment in a line: NVS_GPCR_hOpiate_D1: NovaScreen (NVS) G Protein-Coupled Receptor Assay for human Opioid Receptor Delta 1 (Opiate D1) (AID 2283280). The method in brief: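 Radioligand displacement on membranes from CHO cells expressing the receptor, read by filter scintillation counting 1 h after dosing. Duplicate single-point screen at 25 uM, then concentration series for actives; loss of signal versus DMSO.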
Sequence of human Opioid Receptor Delta 1 (Opiate D1), OPRD1 (gene 4985) (P41143 whole entry, looked up): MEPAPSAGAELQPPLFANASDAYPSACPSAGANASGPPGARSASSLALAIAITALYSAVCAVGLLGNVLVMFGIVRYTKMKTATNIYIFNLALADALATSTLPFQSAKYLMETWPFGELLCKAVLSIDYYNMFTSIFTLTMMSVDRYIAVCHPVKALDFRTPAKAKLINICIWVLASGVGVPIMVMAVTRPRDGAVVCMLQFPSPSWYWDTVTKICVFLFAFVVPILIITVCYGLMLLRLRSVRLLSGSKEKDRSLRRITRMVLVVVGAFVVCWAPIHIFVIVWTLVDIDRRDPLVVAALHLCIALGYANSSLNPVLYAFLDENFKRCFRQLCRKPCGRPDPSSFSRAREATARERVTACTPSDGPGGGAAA

The target in test [14] is human Vasopressin 1A Receptor (V1A), AVPR1A (gene 552) (UniProt P37288). The experiment in a line: NVS_GPCR_hV1A: NovaScreen (NVS) G Protein-Coupled Receptor Assay for human Vasopressin 1A Receptor (V1A) (AID 2283284). The method in brief:
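Cell-free radioligand displacement on human platelet preparations, 1.5 h incubation, filter-based scintillation counting. Chemicals first tested in duplicate at 25 uM; actives then run in concentration-response up to 50 uM, loss of signal fitted against DMSO.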

Test [15] concerns the target mouse Cholecystokinin, CCK1 Receptor (CCKA), Cckar (gene 12425) (UniProt O08786). The experiment in a line: NVS_GPCR_mCCKAPeripheral: NovaScreen (NVS) G Protein-Coupled Receptor Assay for mouse Cholecystokinin, CCK1 Receptor (CCKA) (AID 2283285). In short, it runs like this: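 Radioligand competitive displacement on mouse pancreatic membranes, 2 h incubation; filter-based scintillation counting, loss of signal versus DMSO. Single-concentration screen at 25 uM in duplicate, actives retested in concentration-response up to 50 uM.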

Test [16] concerns the target human Endothelin Receptor Type B (ETB), EDNRB (gene 1910) (UniProt P24530). The experiment in a line: NVS_GPCR_hETB: NovaScreen (NVS) G Protein-Coupled Receptor Assay for human Endothelin Receptor Type B (ETB) (AID 2283267). In short, it runs like this:
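Human astrocytoma cell membranes; radioligand competitive binding read by filter scintillation counting 4 hours after dosing. Single-concentration duplicate screen at 25 uM, then singleton concentration-response up to 50 uM; loss of signal versus DMSO.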

In test [17] the target is Neuropeptide Y receptor type 2 (Homo sapiens) (UniProt P49146). The experiment in a line: NVS_GPCR_hNPY2: NovaScreen (NVS) G Protein-Coupled Receptor Assay for human Neuropeptide Receptor Y2 (NPY2) (AID 2283277). The method in brief: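 Radioligand binding on membranes extracted from SK-N-MC cells, cell-free, read 1 h after dosing by filter-based scintillation counting. Loss of signal vs DMSO. Primary screen in duplicate at 25 uM; actives followed up in concentration-response up to 50 uM.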

In test [18] the target is rat Serotonin, 5-Hydroxytryptamine Receptor 1 (5HT1), Non-Selective Binding, Htr1a (gene 24473) (UniProt P19327). The experiment in a line: NVS_GPCR_r5HT1_NonSelective: NovaScreen (NVS) G Protein-Coupled Receptor Assay for rat Serotonin, 5-Hydroxytryptamine Receptor 1 (5HT1), Non-Selective Binding (AID 2283286). In short, it runs like this:
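Rat cortical membranes, radioligand displacement, 1 h incubation, read by filter scintillation. Primary screen in duplicate at 25 uM. Hits (e.g. ≥30% inhibition) went to concentration-response up to 50 uM, fitted as loss of binding versus DMSO.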

Records with an inconclusive call do not appear. Calls of active or inactive are those of the source. The calls were made as follows: active = hit-call score of the fitted dose curve at least 0.9, where 1 is the maximum; inconclusive = response in the unintended direction; inactive = score below 0.9.

Sequence of human Muscarinic, M4 Receptor, CHRM4 (gene 1132) (P08173 whole entry, looked up): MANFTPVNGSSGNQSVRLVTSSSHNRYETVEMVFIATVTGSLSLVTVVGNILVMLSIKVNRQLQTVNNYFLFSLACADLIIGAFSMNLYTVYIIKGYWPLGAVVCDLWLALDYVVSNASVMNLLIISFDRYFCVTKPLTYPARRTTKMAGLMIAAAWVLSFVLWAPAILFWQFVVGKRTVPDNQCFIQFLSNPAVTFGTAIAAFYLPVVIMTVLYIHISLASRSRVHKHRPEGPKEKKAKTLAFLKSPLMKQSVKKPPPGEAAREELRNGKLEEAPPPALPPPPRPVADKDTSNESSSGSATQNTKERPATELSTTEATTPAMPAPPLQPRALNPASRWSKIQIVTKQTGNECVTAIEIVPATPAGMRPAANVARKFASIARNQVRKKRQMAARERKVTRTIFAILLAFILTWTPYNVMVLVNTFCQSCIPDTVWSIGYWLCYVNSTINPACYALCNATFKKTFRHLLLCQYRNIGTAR
Sequence of human Dopamine Receptor D2 (DRD2), DRD2 (gene 1813) (P14416 whole entry, looked up): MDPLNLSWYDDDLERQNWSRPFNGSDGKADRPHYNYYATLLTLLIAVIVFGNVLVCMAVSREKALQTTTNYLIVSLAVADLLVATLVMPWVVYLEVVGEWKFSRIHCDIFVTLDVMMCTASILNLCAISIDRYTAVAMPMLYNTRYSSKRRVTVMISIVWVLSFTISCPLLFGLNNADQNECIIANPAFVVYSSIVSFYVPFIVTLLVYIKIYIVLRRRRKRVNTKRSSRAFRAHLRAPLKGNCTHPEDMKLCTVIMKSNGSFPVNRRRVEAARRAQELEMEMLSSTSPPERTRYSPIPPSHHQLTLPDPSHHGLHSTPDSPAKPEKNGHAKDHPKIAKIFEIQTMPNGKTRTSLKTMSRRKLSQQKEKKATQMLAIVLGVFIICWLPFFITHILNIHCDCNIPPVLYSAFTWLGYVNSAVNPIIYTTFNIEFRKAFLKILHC
Sequence of human Neuropeptide Receptor Y1 (NPY1), NPY1R (gene 4886) (P25929 whole entry, looked up): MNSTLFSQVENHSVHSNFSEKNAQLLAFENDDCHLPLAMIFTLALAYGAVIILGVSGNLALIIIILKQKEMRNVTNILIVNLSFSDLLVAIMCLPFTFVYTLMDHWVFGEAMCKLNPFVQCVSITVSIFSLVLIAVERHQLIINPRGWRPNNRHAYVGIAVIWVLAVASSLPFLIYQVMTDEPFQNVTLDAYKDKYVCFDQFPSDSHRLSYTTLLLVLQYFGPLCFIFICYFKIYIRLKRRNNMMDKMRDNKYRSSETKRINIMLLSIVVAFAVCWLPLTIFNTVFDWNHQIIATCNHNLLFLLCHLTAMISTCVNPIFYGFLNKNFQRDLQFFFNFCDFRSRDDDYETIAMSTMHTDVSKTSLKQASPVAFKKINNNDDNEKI
Sequence of human Neurotensin Receptor (NTS), NTSR1 (gene 4923) (P30989 whole entry, looked up): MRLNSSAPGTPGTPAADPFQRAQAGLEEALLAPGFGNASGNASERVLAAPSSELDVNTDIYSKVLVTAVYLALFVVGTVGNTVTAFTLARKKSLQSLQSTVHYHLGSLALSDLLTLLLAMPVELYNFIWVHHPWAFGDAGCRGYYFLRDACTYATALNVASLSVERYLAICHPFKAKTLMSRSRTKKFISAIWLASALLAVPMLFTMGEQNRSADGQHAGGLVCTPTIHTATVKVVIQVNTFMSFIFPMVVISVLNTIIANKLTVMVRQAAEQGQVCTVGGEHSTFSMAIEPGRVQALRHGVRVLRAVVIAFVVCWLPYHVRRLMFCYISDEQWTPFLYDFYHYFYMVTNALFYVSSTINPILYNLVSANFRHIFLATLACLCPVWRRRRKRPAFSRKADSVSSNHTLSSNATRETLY
Sequence of mouse Cholecystokinin, CCK1 Receptor (CCKA), Cckar (gene 12425) (O08786 whole entry, looked up): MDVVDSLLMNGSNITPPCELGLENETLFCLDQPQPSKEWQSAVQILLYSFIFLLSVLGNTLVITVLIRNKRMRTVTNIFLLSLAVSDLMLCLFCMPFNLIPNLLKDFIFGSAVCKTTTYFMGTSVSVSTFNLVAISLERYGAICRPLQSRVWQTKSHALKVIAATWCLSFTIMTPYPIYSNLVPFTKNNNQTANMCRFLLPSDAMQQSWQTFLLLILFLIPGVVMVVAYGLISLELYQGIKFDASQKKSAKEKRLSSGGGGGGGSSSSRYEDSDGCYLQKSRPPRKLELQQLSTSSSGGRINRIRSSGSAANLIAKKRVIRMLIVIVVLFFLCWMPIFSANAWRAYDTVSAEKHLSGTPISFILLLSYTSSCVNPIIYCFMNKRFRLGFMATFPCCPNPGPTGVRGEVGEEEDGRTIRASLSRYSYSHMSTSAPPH

For the compound `CCOP(=S)(Oc1cnc(C(C)(C)C)nc1)OC(C)C` (stereo unspecified), the half-maximal activity concentration (AC50) (as a rule, the concentration at which the activity in the assay is half-maximal) in test [1] is 11.5 µM (active).
Consider `COP(=O)(OC)OC(Br)C(Cl)(Cl)Br` (stereo unspecified), for which the AC50 in test [2] was 11.8 µM (active); in test [3], 15.5 µM (active). Besides, the outcome in test [1] was inactive.
For the compound `COc1cc(OC)nc(Sc2cccc(Cl)c2C(=O)O)n1`, the outcome in [4] was inactive. The AC50 in test [5] is 4.45 µM (active).
For the compound `Cc1cc(C2CC2)nc(Nc2ccccc2)n1`, the half-maximal activity concentration (AC50) in [6] was 10.1 µM (active); in [7], 5.41 µM (active); in [8], 6.13 µM (active); in [9] it was 6.51 µM (active).
Consider `CC(C1CC1)C(O)(Cn1cncn1)c1ccc(Cl)cc1` (stereo unspecified), for which the half-maximal activity concentration (AC50) in test [9] was 12.1 µM (active).
Take `CC(C)N(C(=O)SCC(Cl)=C(Cl)Cl)C(C)C`: in test [9], the call was inactive.
On to `CC[C@H](C)[C@H]1O[C@]2(C=C[C@@H]1C)C[C@@H]1C[C@@H](C/C=C(\C)[C@@H](O[C@H]3C[C@H](OC)[C@@H](O[C@H]4C[C@H](OC)[C@@H](NC)[C@H](C)O4)[C@H](C)O3)[C@@H](C)/C=C/C=C3\CO[C@@H]4[C@H](O)C(C)=C[C@@H](C(=O)O1)[C@]34O)O2`, for which the AC50 was 25 µM (active) in [10]; 8.1 µM (active) in test [2]; 12.6 µM (active) in [6]; 10.1 µM (active) in test [7]; 12.9 µM (active) in test [9]; 18.3 µM (active) in [3]. Further, the AC50 in test [11] is 8.41 µM (active); in [12] it was 0.00229 µM (active); in test [13] it was 15.5 µM (active); in test [5], 14.5 µM (active); in test [15], 10.4 µM (active). For the same compound, in [14], the outcome was inactive.
With `CC(C)=CC1C(C(=O)OCN2C(=O)C3=C(CCCC3)C2=O)C1(C)C` (stereo unspecified), the AC50 was 6.68 µM (active) in test [2] and 7.72 µM (active) in test [1].
For `CNC(=O)Oc1cccc2c1OC(C)(C)O2`, in test [16], the compound was called inactive.
With `O=C(O)c1cc(Oc2ccc(C(F)(F)F)cc2Cl)ccc1[N+](=O)[O-]`, the outcome in [10] and in [13] was inactive.
On to `CCCSP(=O)(OCC)Oc1ccc(Br)cc1Cl` (stereo unspecified), for which the compound was called inactive in [15].
With `S=C1NCCN1`, the compound was classed as inactive in test [10], in test [8] and in test [3].
Regarding `CCCOCC(=Nc1ccc(Cl)cc1C(F)(F)F)n1ccnc1`, the AC50 in [2] is 9.19 µM (active). Besides, the compound was classed as inactive in [8] and in test [11].
Turning to `CCc1cccc(CC)c1N(COC)C(=O)CCl`, the compound was called inactive in [11].
In the case of `C[N+]1(C)CCCCC1`, the compound was called inactive in test [8] and in test [17].
As to `CCCCSP(=O)(SCCCC)SCCCC`, in test [12], the compound was classed as inactive.
For the compound `CCOP(=O)(OCC)Oc1cc(C)nc(C(C)C)n1`, the call in [18] was inactive.
